# Reference: ChEMBL document CHEMBL3988442, “University of Dundee, Small-Polar-MMV Screening Library” (2021)
# Among all 38,000 compounds or so, about 1,200 (3.2%) showed an effect of 50% or more. The median lay at about -58%. The full list was thinned out, with strong results kept by preference.
# System: Plasmodium falciparum
# Assay: Calibr Malaria Delayed Death Assay SOP
# Type: functional, organism-based
# Design: scale not given: in the data most compounds retested in dose-response had high values
# Details: concentration 4.99e-06 (unit not given; other assays of the set use mol/L)
row,SMILES,Percent Effect [%]
1,Cc1ccc(C(C(=O)N2CCC(Cc3noc(C)n3)CC2)N(C)C)cc1 (stereo not drawn),25.87
2,Cc1cc(S(=O)(=O)N2C[C@H](C3CC3)[C@@H](N)C2)c(C)s1,85.63
3,O=C(c1cncc(NCC2COc3ccccc3C2)n1)N1CCCC1 (stereo not drawn),-147.2
4,Cc1nc[nH]c1CN1CCCN(c2nc3ccccc3s2)CC1,54.13
5,Cc1cc(C)c2cc(CNC3CCCCC3)c3nn(C)c(=O)n3c2c1,78.75
6,CN1CCCCC1CCC(=O)NCCCn1ncc2ccccc21 (stereo not drawn),-37.16
7,c1cnc(N2CCCC(c3cncc(-n4ccnc4)n3)C2)nc1 (stereo not drawn),-26.3
8,O=C1NCCN1C1CCN(c2ccnc(-c3ccccc3)n2)CC1,-68.77
9,Cc1nccc(CNC(=O)N(CCCO)C2CCc3ccccc32)n1 (stereo not drawn),-86.6
10,CN1CCN(S(=O)(=O)c2cccnc2)c2cnccc21,-116.1
11,COc1cccc(CN(C)C(=O)c2csc(-c3nnc[nH]3)n2)c1,-25.24
12,CCOC[C@]12COC[C@H]1CN(Cc1cccc(OC)c1)C2.O=C(O)C(F)(F)F,-1.674
13,N#Cc1ccc(NCCCN2C(=O)COc3ccccc32)nc1,-38.04
14,NCC1Cc2cc(-c3cncc(C(=O)N4CCCCC4)n3)cc(F)c2O1 (stereo not drawn),51.14
15,Cc1ccc(CSc2ncc(Br)c(C(=O)O)n2)cc1,-107.1
16,CCCn1ncc(CN(Cc2ccsc2)Cc2ccco2)c1C,-133.4
17,CCc1n[nH]c(C2CN(C(=O)CCCn3cccn3)CCO2)n1 (stereo not drawn),-94.04
18,COc1cc(OC)nc(N2CCCC(c3nccn3CCN(C)C)C2)n1 (stereo not drawn),-26.11
19,CCNc1ccnc(N2Cc3cnc(CC(C)C)nc3C2)n1,74.44
20,Cc1ccc(S(=O)(=O)Nc2ccc(-n3ccnc3C)nc2)cc1N(C)C,-25.67

row,SMILES,Percent Effect [%]
1,Cc1cc2n(n1)CC(CNC1CCN(Cc3ccncc3)CC1)CN2 (stereo not drawn),-3.89
2,NC(=O)CN1CCC(OCc2ccc(Cl)c(Cl)c2)CC1,33.26
3,CC(C)C(=O)NS(=O)(=O)CCc1ccccc1,-111.2
4,Cc1cnc(CN(C)Cc2cc3c(cc2OC(F)F)OCO3)o1,-25.68
5,COc1ccccc1N1CCC(CNC(=O)CN2CSCC2=O)C1 (stereo not drawn),-74.71
6,CN(Cc1cccnc1)c1nccc(N2CCN[C@H]3CS(=O)(=O)C[C@H]32)n1,-59
7,Cc1ccc(NCCNC(=O)c2cc(CC(C)C)n[nH]2)nn1,-140.2
8,CCCn1c(C)c(CC(=O)NCC(N)=O)c2c1CC(C)(C)CC2=O,-28.28
9,CC(C)CCN1C2(CCN(C(=O)C3(C)CC3)C2)c2ccccc2S1(=O)=O (stereo not drawn),-11.02
10,O=C(C1CCCC1)N1CCC(C2CCN(Cc3ccc(Cl)cc3)C2)CC1 (stereo not drawn),62.77
11,Cc1ccc(CNCc2nccn2C)c(OC(C)(C)C)c1,8.3
12,CCCN1CCCn2nc(CNS(=O)(=O)c3ccc(F)cc3)cc2C1,-65.3
13,CCC(CNC(=O)c1ccccc1Br)N1CCc2ccccc2C1 (stereo not drawn),39.24
14,CC(C)N1CCC(Cc2cc(-c3cc(F)ccc3C(=O)O)ncn2)C1 (stereo not drawn),-123.1
15,COc1ccccc1CC(C)CC(=O)O (stereo not drawn),-155.2
16,Cc1ccc(C)c(Oc2cc(-n3nc(C)c(C#N)c3N)nc(C)n2)c1,-175
17,COc1ccc(-c2noc(CN3CC(n4cc(C)cn4)C3)n2)cc1,-35.96
18,Cc1cc(S(=O)(=O)N2CCCc3ccccc32)sc1C(=O)O,-124.8
19,Cc1ccc(CNc2cc3c(cc2Cl)NC(=O)CO3)cc1C,-53.48
20,O=C(C1CCC1)N1CC[C@@H]2CN(Cc3cccnc3)S(=O)(=O)[C@@H]2CC1,-57.62

row,SMILES,Percent Effect [%]
1,CC(O)CN1CCc2onc(-c3ccccc3F)c2C1 (stereo not drawn),-120.6
2,CN(C)CC(=O)N1CCC2(CCc3cc(-c4cccnc4)ccc32)CC1.O=C(O)C(F)(F)F.O=C(O)C(F)(F)F,79.5
3,Cc1ccc(S(=O)(=O)N2CCN(C)c3ccncc32)cc1F,60.6
4,COc1cccc(CN2C[C@@H]3COC[C@]3(COc3cccnc3)C2)c1.O=C(O)C(F)(F)F.O=C(O)C(F)(F)F,12.68
5,CN(Cc1ncc[nH]1)c1nc(-c2ccccn2)nc2c1CCNCC2,54.09
6,Cc1cc(NC(=O)Cn2ccc(-c3ccc4c(c3)OCO4)n2)n(C)n1,-110.5
7,CCn1ncc2c1C(COC)CN(Cc1nccs1)C2 (stereo not drawn),-17.13
8,O[C@H]1[C@H](n2cc(-c3cccnc3)nn2)c2ccccc2C12CCNCC2,-21.88
9,COCC(=O)N1CCO[C@]2(CCC[C@H]2COC)C1,-73.03
10,CCCN(CCc1ccccc1)C(=O)c1ccccc1NCC(=O)O,-32.98
11,CNS(=O)(=O)CCCN1CCCN(Cc2ccccc2)CC1C (stereo not drawn),57.31
12,CN(CCO)c1nc(-c2ccccn2)nc2c1CCNC2,-87.29
13,O=C(NC1CC1)[C@H]1C[C@@H]2CCN(Cc3ccc4c(c3)OCO4)C[C@@H]2O1.O=C(O)C(F)(F)F,-22.11
14,CC(=O)Nc1cccc(-c2ccccc2CCN)c1,-111.2
15,CCn1cc(CN2CCCN(C(=O)CCN3CCCC3=O)CC2)cn1,-110.7
16,COc1nccc(N2CC[C@@H](N3CCCCCC3)[C@H](O)C2)c1C#N,51.1
17,COc1ccc(CCN)cc1-c1ccc(O)cc1,84.96
18,COc1cccc(Cn2cc(N3C(=O)[C@H]4CCCC[C@H]4C3=O)cn2)c1,-60.69
